# Measured values published in PubChem BioAssay AID504660 (National Center for Advancing Translational Sciences (NCATS), 2011).
# Among all 360,000 compounds or so, about 3,700 (1%) were called active. The entries come from a sample that favours actives as a whole. Unmarked numbers belong to inactive results. Cut-off read from the data, not from the text of the source: active = activation above about 30%; inactive = the rest.
# Molecular target: D(1A) dopamine receptor (Homo sapiens) (UniProt P21728)
# Sequence (P21728 whole entry, looked up): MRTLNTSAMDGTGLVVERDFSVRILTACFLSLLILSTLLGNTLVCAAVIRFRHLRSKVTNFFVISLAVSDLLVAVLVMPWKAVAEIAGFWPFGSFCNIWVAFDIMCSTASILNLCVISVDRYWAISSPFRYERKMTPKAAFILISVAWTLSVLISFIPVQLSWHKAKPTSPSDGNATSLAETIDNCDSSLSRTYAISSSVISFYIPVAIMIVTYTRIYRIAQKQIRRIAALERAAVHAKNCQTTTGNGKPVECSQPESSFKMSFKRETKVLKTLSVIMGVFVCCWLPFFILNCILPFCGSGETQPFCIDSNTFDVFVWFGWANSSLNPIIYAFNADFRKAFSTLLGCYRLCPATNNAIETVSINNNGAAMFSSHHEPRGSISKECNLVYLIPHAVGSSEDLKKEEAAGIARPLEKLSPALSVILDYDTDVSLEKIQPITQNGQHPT
# Test: Allosteric Agonists of the Human D1 Dopamine Receptor: qHTS; note: 0% is about no effect
# Details: HEK293 T-REx D1 cells, calcium flux, agonist mode; at 2 µM; active compounds read high
# In short: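 Tetracycline-induced HEK293 TREx D1 cells, force-coupled to calcium signalling, were dye-loaded with a no-wash calcium kit. Compound was pin-added after a 10 s baseline. Fluorescence was read kinetically at 1 cycle/s for 180 s, with calcium rises flagged as agonism.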
row,Compound,activation
1,COc1cccc(CNC(=O)c2ccc3c(c2)N(Cc2ccc(C(F)(F)F)cc2)C(=O)c2ccccc2S3)c1OC,7.24%
2,O=C(NCCCCc1ccccc1)C1CC(c2ccc([N+](=O)[O-])cc2)=NO1 (centres undefined),7.04%
3,CCOc1ccc(CN2CCCN(C)CC2)cc1,1.05%
4,CCC(=O)N1CCc2cc(S(=O)(=O)NC(Cc3ccccc3)C(=O)NCc3ccccc3)ccc21 (centres undefined),0.429%
5,CCOC(=O)N1CCc2c(sc3c2c(=O)n(-c2ccc(CC)cc2)c(=O)n3C)C1,-0.644%
6,Cc1ccc(-c2noc(CSc3nnnn3-c3ccccc3)n2)cc1,45.5% (active)
7,CCc1ccc(NC(=O)Cn2nnc(C(=O)NCc3ccc4c(c3)OCO4)c2N)cc1,0.807%
8,CCOC(=O)C1CCN(C(=O)CSc2c3c(nc4ccc(Cl)cc24)CCCC3)CC1,3.05%
9,CCCCCCCCCCOC(=O)C[N+](C)(C)CC1CCCCC1O (centres undefined),31.1% (active)
10,CC(C)C(=O)Nc1nc2c(s1)CC(C(C)(C)C)CC2 (centres undefined),1.03%
11,CCCS(=O)(=O)c1ncc(Cl)c(C(=O)Nc2scc(-c3ccccc3)c2C(=O)OCC)n1,5.24%
12,COc1ccc(N2CCN(c3cc(C)nc4nncn34)CC2)cc1,5.83%
13,O=C1/C(=C/c2coc3ccc(O)cc3c2=O)SC(=S)N1c1ccccc1,5.55%
14,CCCC(=O)Nc1ccc2oc(-c3ccc(O)c(Br)c3)nc2c1,3.7%
15,COc1ccc(Cl)cc1N(C)C(=O)c1cc2c(=O)oc3ccc(C)cc3c2s1,1.68%
16,C/C(N)=C(/C#N)C(=O)COC(=O)C1=NN(c2ccccc2)C(=O)CC1,2.53%
17,O=S(=O)(c1ccc2c(c1)OCCO2)N1CCN(S(=O)(=O)c2cc(F)ccc2F)CC1,6.6%
18,COc1ccc(S(=O)(=O)c2c(Nc3ccc(C)cc3)sc(C(=O)c3ccc(C)cc3)c2N)cc1,56.2% (active)
19,O=C(NCc1ccccc1)C(=O)NCC(c1ccco1)S(=O)(=O)c1ccc(Cl)cc1 (centres undefined),0.796%
20,CCc1cccc(NC(=O)c2cc(-c3ccccc3)n[nH]2)c1,12.3%
21,COCCCNC(=S)N1CCN(c2nc(-c3cccc(OC)c3)cs2)CC1,6.03%
22,CCN1C(=O)c2ccccc2Sc2ccc(NC(=O)Cc3ccc(OC)cc3)cc21,8.31%
23,Cc1ccc2nc(N3C(=O)C(O)=C(C(=O)c4ccco4)C3c3cccc(O)c3)sc2c1 (centres undefined),7.96%

row,Compound,activation
1,COc1cccc(C(=O)NC2=NC(c3ccc(N(C)C)cc3)CC(=O)N2)c1 (centres undefined),-0.763%
2,COc1ccc(N2CCN(C(=O)CSCc3nc(-c4ccccc4Cl)oc3C)CC2)cc1,7.67%
3,Cc1ccc(C(=O)CC2(O)C(=O)N(CCc3ccccc3)c3ccc(Br)cc32)cc1 (centres undefined),9.1%
4,Cc1ccc(NC(=O)COC(=O)CNC(=O)c2ccc(Cl)cc2Cl)cc1S(=O)(=O)N1CCOCC1,31.1% (active)
5,CCc1ccc(-c2nn(-c3ccccc3C)cc2C(=O)N2CCN(C3CCS(=O)(=O)C3)CC2)cc1 (centres undefined),1.59%
6,Cc1ccc(CNC(=O)CCNS(=O)(=O)c2ccc3c(c2)oc(=O)n3C)cc1,1.82%
7,Cc1ccccc1N/C(SCc1ccc(Cl)cc1)=C(/C#N)C(N)=O,3.17%
8,Cc1ccccc1NC(=O)CSC1=NCCN1,1.9%
9,Cn1nnnc1SCCCNCc1cccc(OCc2ccc(Cl)cc2)c1,74.4% (active)
10,CCOC(=O)c1c(C)oc2ccc(N(C(=O)c3ccncc3)S(=O)(=O)c3ccc(CC)cc3)cc12,2.86%
11,COc1cc(NC(=O)c2cc3ccc4cccnc4c3[nH]2)cc(OC)c1OC,-0.0279%
12,COc1cccc(-c2ccc3c(c2)S(=O)(=O)c2cccc(C(=O)O)c2C3=O)c1OC,0.629%
13,CCOc1ccccc1NC(=O)Cn1c(=O)n(Cc2ccco2)c(=O)c2sc3ccccc3c21,0.44%
14,CCOc1ccc(S(=O)(=O)Nc2cccc(C(=O)NCC3(N4CCCCC4)CCCCC3)c2)cc1,5.67%
15,Cc1ccc(NC(=O)Cn2c(=O)n(-c3ccccc3)c(=O)c3c4c(sc32)CCCC4)cc1,4.64%
16,COc1ccc(-c2nc(CN3CCC(C(=O)NCc4ccccc4)CC3)c(C)o2)cc1OC,-1.51%
17,COc1ccccc1S(=O)(=O)c1c(C)cc(C)[nH]c1=O,3.01%
18,COc1ccccc1CNS(=O)(=O)c1ccc2c(c1)NC(=O)CS2,4.9%
19,COc1ccccc1CN1CCC(CNC(=O)c2cnn(-c3cccc(Cl)c3)c2C2CCN(C(=O)OC(C)(C)C)CC2)CC1,9.95%
20,Cc1c(C(=O)NCc2ccccc2Br)oc2ccc3c(c12)C(=O)CC(C)(C)O3,5.52%
21,Cc1ccc(Cl)cc1N1CCN(C(=O)c2cnc3c(-c4ccc(F)cc4)c(C)nn3c2C)CC1,1.96%
22,CCOc1cccc(CC(=O)N2CCc3c([nH]c4ccccc34)C2c2ccc(F)cc2)c1OCC (centres undefined),2.49%
23,CCOC(=O)c1c(C)[nH]c(C)c1S(=O)(=O)NCC(=O)NCc1cccc(C)c1,6.99%

row,Compound,activation
1,Cc1ccc(Nc2nc(CSc3nnnn3-c3ccccc3)cc(=O)[nH]2)cc1,0.0289%
2,Nc1c(C(=O)c2cccs2)sc2nsc(SCCN3CCCCC3)c12,257% (active)
3,O=C(NC(=S)N1CCc2ccccc21)c1ccco1,1.7%
4,COC(=O)CC1=NN(c2nc(C)cc(C)n2)C(=O)C1,13.3%
5,COC(=O)c1sc(-c2ccc(C(C)(C)C)cc2)cc1NC(=O)/C=C/C(=O)O,33% (active)
6,Cc1ccc(Cl)cc1N1CCN(C(=O)c2cn(C)c3ccc(S(=O)(=O)N(C)C4CCCCC4)cc3c2=O)CC1,3.27%
7,CCCCC(=O)OC1=CN(Cc2ccccc2)S(=O)(=O)c2ccccc21,43.4% (active)
8,Fc1cccc(Cl)c1COc1ccc(-c2nnco2)cc1,4.97%
9,Cc1ccc(C(=O)OCC(=O)Nc2ccc(Cl)cn2)cc1S(=O)(=O)N1CCOCC1,5.99%
10,COc1ccc(OC)c(-c2nc(C(N)=O)c3c(n2)n(-c2ccc4c(c2)OCO4)c(=O)n3C)c1,-1.26%
11,Cc1cc2n(n1)C(c1cc(C(C)(C)C)c(O)cc1O)Nc1ccccc1-2 (centres undefined),38.8% (active)
12,Cc1ccc(NC(=O)c2ccc(CN3CC(=O)N4CCCCC4C3=O)cc2)c(Cl)c1 (centres undefined),1.1%
13,Cc1ccccc1OCC(=O)Nc1c(C(=O)Nc2ccccc2F)oc2ccccc12,20.7%
14,Cc1cc2oc(C(=O)N(Cc3ccc(Cl)cc3)Cc3ccco3)c(C)c2cc1Cl,18.5%
15,COc1ccccc1C(=O)Nc1c(C(=O)N(C)Cc2ccccc2)sc2nc(C)c(Cl)c(C)c12,1.11%
16,CCOC(=O)c1c(S(=O)(=O)NCC(=O)Nc2ccc(Cl)c(C(F)(F)F)c2)c(C)n(C)c1C,6.5%
17,Cc1ccccc1NC(=O)Cn1c(=O)n(CC2CCC(C(=O)NCCc3ccccc3)CC2)c(=O)c2ccccc21 (centres undefined),0.988%
18,OC(CNCC1CCCO1)Cn1c2ccc(Br)cc2c2cc(Br)ccc21 (centres undefined),38.5% (active)
19,CC(C)c1ccc(S(=O)(=O)Nc2ccc(O)c(Sc3nc4ccccc4s3)c2)cc1,2.29%
20,Cc1ccc(CNS(=O)(=O)c2ccc(-c3cc(C(F)(F)F)on3)s2)cc1,0.651%
21,c1ccc(C2CNCc3c2ccc2ccccc32)cc1 (centres undefined),45.9% (active)
22,Cc1ccc(C(C)(C)C)c(OCCCCN2CCCC2)c1,8.62%
23,CCOc1ccc(-n2c(SCC(=O)NCc3ccccc3)nc3n[nH]c(C)c3c2=N)cc1,1.25%

row,Compound,activation
1,COc1ccccc1C(=O)OCc1cc(=O)n2nc(-c3cccs3)sc2n1,0.554%
2,CCCN(CCC)c1nc2c(C)cccn2c(=O)c1/C=C1/SC(=S)N(Cc2ccco2)C1=O,48.8% (active)
3,Cc1cc(C)cc(NC(=O)N(C)Cc2ccccc2)c1,2.04%
4,COc1ccc(NC(C)=O)cc1NC(=O)CN1CCN(C2c3ccccc3-c3ccccc32)CC1,1.82%
5,Cc1ccc(S(=O)(=O)N2CCCCC2)cc1NC(=O)c1cccnc1,4.22%
6,COc1ccc(NC(=O)c2ccc3oc(=O)c(S(=O)(=O)c4ccc(F)cc4)cc3c2)c(OC)c1,-0.0208%
7,O=C(/C=C/c1ccc(N2CCOCC2)cc1)c1ccccc1,108% (active)
8,Cc1ccc(N(C)C(=O)C2CCN(S(=O)(=O)c3ccc4c(c3)CCCN4C(=O)C3CCC3)CC2)cc1,5.77%
9,CCOc1ccc(Cn2nnc(C(=O)NCc3ccccc3)c2N)cc1,36.7% (active)
10,CCOC(=O)c1ccc(NC(=O)C2CCN(S(=O)(=O)c3ccc4c(c3)CCCC(=O)N4)CC2)cc1,-0.195%
11,CCOc1ccc(-c2nonc2NC(=O)c2oc3ccc(CC)cc3c2C)cc1,5.77%
12,COc1cccc(C(=O)NCC(=O)OCc2cc(=O)n3ccsc3n2)c1,-0.454%
13,Nc1ccccc1Sc1cc(Cl)nnc1Cl,0.62%
14,CCOc1ccc(NC(=O)c2c(NC(=O)Cc3ccccc3)sc3c2CCC(C)C3)cc1 (centres undefined),-0.648%
15,COc1ccc(S(=O)(=O)NCCSc2nnnn2-c2ccccc2)cc1,2.54%
16,Cc1ccc2c(=O)c(C(=O)c3cccc(Cl)c3)cn(CC(=O)NCc3ccccc3)c2n1,0.234%
17,OCCn1c(-c2ccccc2)csc1=Nc1ccccc1,0.78%
18,CC(C)(c1ccccc1)c1ccc(OCCN)cc1,63.3% (active)
19,CC(Oc1ccc2ccccc2c1)C(=O)NNC(=S)NC(=O)c1ccco1 (centres undefined),50.2% (active)
20,Nc1ccc2nc3c(=O)[nH]c(=S)[nH]c3nc2c1,108% (active)
